Records with an inconclusive call do not appear. Calls of active or inactive are those of the source. The calls were made as follows, unless noted: active = hit-call score of the fitted dose curve at least 0.9, where 1 is the maximum; inactive = score below 0.9.
Key:
[1] = read-out: CD38, CD38 (gene 952); assay: BSK_SAg_CD38: BioMAP Diversity Plus: SAg Assay for CD38 Biomarker Activity (AID 2283087); conditions: primary human HUVEC with PBMC; actives raise or lower the signal
How it was run: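 Fluorescence ELISA of cell-surface CD38 served as the read-out, with either increase or decrease fitted against DMSO controls. Cells were a human umbilical vein endothelium plus PBMC co-culture under SEB/TSST-1 stimulation, measured 24 h after dosing.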

[2] = read-out: CD40, CD40 (gene 958); assay: BSK_SAg_CD40: BioMAP Diversity Plus: SAg Assay for CD40 Biomarker Activity (AID 2283088); conditions: primary human HUVEC with PBMC; actives raise or lower the signal
How it was run: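 HUVEC plus PBMC co-culture, superantigen-activated, with CD40 read by ELISA 24 h after dosing. Curves fitted in both directions against DMSO. Overt cytotoxicity checked by parallel SRB total-protein staining.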

[3] = read-out: CD69, CD69 (gene 969); assay: BSK_SAg_CD69: BioMAP Diversity Plus: SAg Assay for CD69 Biomarker Activity (AID 2283089); conditions: primary human HUVEC with PBMC; actives raise or lower the signal;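 as to AC50: cell surface CD69 protein quantified by ELISA with fluorescence detection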
How it was run: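 Primary human vascular co-culture (umbilical vein endothelium with peripheral blood mononuclear cells) exposed to test chemical for 24 h. CD69 levels quantified by fluorescence ELISA; DMSO served as negative control for bidirectional fitting.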

[4] = read-out: Monocyte Chemoattractant Protein-1 (MCP1), CCL2 (gene 6347); assay: BSK_SAg_MCP1: BioMAP Diversity Plus: SAg Assay for Monocyte Chemoattractant Protein-1 (MCP1) Biomarker Activity (AID 2283090); conditions: primary human HUVEC with PBMC; actives raise or lower the signal
How it was run: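 MCP-1 levels in the endothelial–PBMC SAg co-culture were quantified by ELISA at 24 h post-dosing; both increases and decreases versus DMSO scored. Cytotoxicity monitored by SRB total protein in parallel cultures.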

[5] = read-out: E-selectin (Homo sapiens) (UniProt P16581); assay: BSK_SAg_Eselectin: BioMAP Diversity Plus: SAg Assay for Eselectin Biomarker Activity (AID 2283091); conditions: primary human HUVEC with PBMC; actives raise or lower the signal
How it was run: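 Human umbilical vein endothelial cells co-cultured with peripheral blood mononuclear cells, SAg system. E-selectin is measured by ELISA 24 h after dosing and fitted bidirectionally against DMSO. Cytotoxicity is checked by SRB staining of parallel cultures.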

[6] = read-out: Monokine induced gamma interferon (MIG), CXCL9 (gene 4283); assay: BSK_SAg_MIG: BioMAP Diversity Plus: SAg Assay for Monokine induced gamma interferon (MIG) Biomarker Activity (AID 2283092); conditions: primary human HUVEC with PBMC; actives raise or lower the signal
How it was run: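 Endothelial cells and PBMC were co-cultured, exposed to test chemicals, and sampled 24 h later. MIG was measured by ELISA, and responses were fitted in both directions relative to DMSO.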

[7] = BSK_SAg_PBMCCytotoxicity: PBMC Cytotoxicity Assessment in the BioMAP Diversity Plus: SAg Assay (AID 2283093); conditions: primary human HUVEC with PBMC;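 also: PBMC viability measured as Alamar Blue reduction fluorescence at 546/580 nm; fitted both ways against DMSO so a hit may be loss or gain of signal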;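 as to AC50: PBMC superantigen activated with SEB plus TSST-1 one hour after compound addition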
How it was run: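 HUVEC/PBMC co-culture; PBMC exposed to chemical 1 h before SEB and TSST-1 activation (20 ng/mL each), incubated 90 h, then Alamar Blue 6 h, fluorescence 546/580 nm. Bidirectional fit versus DMSO baseline.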

[8] = read-out: Interleukin-8 (IL8), CXCL8 (gene 3576); assay: BSK_SAg_IL8: BioMAP Diversity Plus: SAg Assay for Interleukin-8 (IL8) Biomarker Activity (AID 2283094); conditions: primary human HUVEC with PBMC; actives raise or lower the signal
How it was run: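 In this co-culture of human umbilical vein endothelium with peripheral blood mononuclear cells, IL-8 is assayed by ELISA at 24 h. DMSO serves as baseline for bidirectional curve fitting.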

[9] = BSK_SAg_Proliferation: Cell Proliferation Assessment in the BioMAP Diversity Plus: SAg Assay (AID 2283095); conditions: primary human HUVEC with PBMC;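 also: relative cell number as total protein by SRB absorbance in sub-confluent culture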
How it was run: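 Readout is SRB-stained protein (560 nm) in a primary human HUVEC and PBMC co-culture; sub-confluent cultures are read at 96 h. Activity is fitted bidirectionally using DMSO as baseline.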

[10] = read-out: Vascular cell adhesion molecule 1 (VCAM1), VCAM1 (gene 7412); assay: BSK_LPS_VCAM1: BioMAP Diversity Plus: LPS Assay for Vascular cell adhesion molecule 1 (VCAM1) Biomarker Activity (AID 2283086); conditions: primary human HUVEC with PBMC; actives raise or lower the signal
How it was run: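 Primary human vascular co-culture (umbilical vein endothelium plus PBMC) stimulated with LPS received chemical; 24 h later VCAM-1 was read by ELISA. Overt cytotoxicity was assessed by sulforhodamine B staining of parallel cultures at the same time point.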

[11] = BSK_SAg_SRB: Viability Assessment in the BioMAP Diversity Plus: SAg Assay (AID 2283096); conditions: primary human HUVEC with PBMC;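 also: cells read one day after compound addition; hits may be either gain or loss of signal compared with DMSO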
How it was run: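 Human umbilical vein endothelial cells co-cultured with PBMC, read 24 h after compound dosing. Total protein measured by sulforhodamine B staining (0.1% SRB after 10% TCA fixation, absorbance 560 nm); bidirectional fit versus DMSO baseline.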

[12] = biological target: human CYP2C9, CYP2C9 (gene 1559) (UniProt P11712); assay: NVS_ADME_hCYP2C9: NovaScreen (NVS) CYP450-related Enzyme Activity (ADME) Assay for human CYP2C9 (AID 2283108; active = hit-call score of the fitted dose curve at least 0.9, where 1 is the maximum)
How it was run: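 Recombinant human CYP2C9 expressed in SF9 cells, fluorogenic substrate, fluorescence read 0.75 h after dosing. Chemicals first run in duplicate at 10 uM, with actives followed in concentration series; loss of signal versus acetonitrile baseline.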

[13] = biological target: Cytochrome P450 3A4 (Homo sapiens) (UniProt P08684); assay: NVS_ADME_hCYP3A4: NovaScreen (NVS) CYP450-related Enzyme Activity (ADME) Assay for human CYP3A4 (AID 2283110; active = hit-call score of the fitted dose curve at least 0.9, where 1 is the maximum)
How it was run: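 Cell-free recombinant enzyme expressed in insect cells; fluorescent substrate turnover read after 0.33 h, acetonitrile as negative control. Primary screen in duplicate at 10 uM, actives then tested in concentration series.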

[14] = biological target: Cytochrome P450 2C19 (Homo sapiens) (UniProt P33261); assay: NVS_ADME_hCYP2C19: NovaScreen (NVS) CYP450-related Enzyme Activity (ADME) Assay for human CYP2C19 (AID 2283113; active = hit-call score of the fitted dose curve at least 0.9, where 1 is the maximum;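 also: potency for inhibition seen as loss of fluorescent signal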)
How it was run: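 Cell-free recombinant human CYP2C19 from insect cells, fluorescent substrate; activity read by fluorescence intensity 1 h after dosing. Primary screen in duplicate at 10 uM; actives retested in concentration series. Signal loss versus acetonitrile negative control.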

[15] = biological target: human CYP1A2, CYP1A2 (gene 1544) (UniProt P05177); assay: NVS_ADME_hCYP1A2: NovaScreen (NVS) CYP450-related Enzyme Activity (ADME) Assay for human CYP1A2 (AID 2283102; active = hit-call score of the fitted dose curve at least 0.9, where 1 is the maximum;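 also: potency for inhibition since loss of fluorescence marks reduced CYP1A2 activity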)
How it was run: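 Recombinant human CYP1A2 from insect cells, cell-free, fluorogenic substrate; read 0.5 h after dosing with loss of fluorescence signal indicating inhibition. Primary screen in duplicate at 10 uM, acetonitrile as negative control.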

[16] = biological target: human CYP19A1, CYP19A1 (gene 1588) (UniProt P11511); assay: NVS_ADME_hCYP19A1: NovaScreen (NVS) CYP450-related Enzyme Activity (ADME) Assay for human CYP19A1 (AID 2283098; active = hit-call score of the fitted dose curve at least 0.9, where 1 is the maximum;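 also: potency for inhibitors seen as loss of fluorescent enzyme signal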)
How it was run: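 Recombinant enzyme in a cell-free format, read 0.5 h after dosing by fluorescence from a fluorogenic substrate. Loss of signal was fitted against acetonitrile as baseline. Primary screen in duplicate at 10 uM, actives then tested in concentration series.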

[17] = biological target: human CYP2B6, CYP2B6 (gene 1555) (UniProt P20813); assay: NVS_ADME_hCYP2B6: NovaScreen (NVS) CYP450-related Enzyme Activity (ADME) Assay for human CYP2B6 (AID 2283101; active = hit-call score of the fitted dose curve at least 0.9, where 1 is the maximum)
How it was run: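 Cell-free recombinant enzyme assay with a fluorogenic substrate; fluorescence intensity read 1 hour after dosing. Loss of signal relative to acetonitrile negative control indicates inhibition. Primary screen run in duplicate at 10 uM, actives then tested in concentration series.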

[18] = biological target: human CYP2D6, CYP2D6 (gene 1565) (UniProt P10635); assay: NVS_ADME_hCYP2D6: NovaScreen (NVS) CYP450-related Enzyme Activity (ADME) Assay for human CYP2D6 (AID 2283107; active = hit-call score of the fitted dose curve at least 0.9, where 1 is the maximum)
How it was run: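 Cell-free assay using recombinant human CYP2D6 expressed in insect cells, with a fluorogenic substrate read after 1 h. Primary screen in duplicate at 10 uM; actives followed up in concentration series. Loss of signal fitted relative to acetonitrile.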

Chain of E-selectin (Homo sapiens) (P16581 whole entry, looked up): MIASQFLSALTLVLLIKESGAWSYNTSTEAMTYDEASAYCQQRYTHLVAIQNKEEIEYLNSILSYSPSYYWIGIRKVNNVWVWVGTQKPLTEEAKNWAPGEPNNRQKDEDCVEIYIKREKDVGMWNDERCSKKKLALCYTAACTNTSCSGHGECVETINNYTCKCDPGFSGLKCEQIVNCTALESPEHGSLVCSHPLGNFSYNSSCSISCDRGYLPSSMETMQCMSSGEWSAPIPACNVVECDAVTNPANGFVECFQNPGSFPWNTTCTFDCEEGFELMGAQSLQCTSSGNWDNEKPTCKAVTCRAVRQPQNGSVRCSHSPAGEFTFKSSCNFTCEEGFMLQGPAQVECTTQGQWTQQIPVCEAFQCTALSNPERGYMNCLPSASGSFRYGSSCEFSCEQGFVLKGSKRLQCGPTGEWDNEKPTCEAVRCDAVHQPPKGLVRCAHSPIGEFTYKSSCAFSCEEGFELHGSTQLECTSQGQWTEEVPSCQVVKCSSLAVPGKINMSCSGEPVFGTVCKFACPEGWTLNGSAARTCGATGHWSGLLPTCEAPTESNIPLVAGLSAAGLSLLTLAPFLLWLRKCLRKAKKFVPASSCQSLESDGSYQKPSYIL
Chain of human CYP2C9, CYP2C9 (gene 1559) (P11712 whole entry, looked up): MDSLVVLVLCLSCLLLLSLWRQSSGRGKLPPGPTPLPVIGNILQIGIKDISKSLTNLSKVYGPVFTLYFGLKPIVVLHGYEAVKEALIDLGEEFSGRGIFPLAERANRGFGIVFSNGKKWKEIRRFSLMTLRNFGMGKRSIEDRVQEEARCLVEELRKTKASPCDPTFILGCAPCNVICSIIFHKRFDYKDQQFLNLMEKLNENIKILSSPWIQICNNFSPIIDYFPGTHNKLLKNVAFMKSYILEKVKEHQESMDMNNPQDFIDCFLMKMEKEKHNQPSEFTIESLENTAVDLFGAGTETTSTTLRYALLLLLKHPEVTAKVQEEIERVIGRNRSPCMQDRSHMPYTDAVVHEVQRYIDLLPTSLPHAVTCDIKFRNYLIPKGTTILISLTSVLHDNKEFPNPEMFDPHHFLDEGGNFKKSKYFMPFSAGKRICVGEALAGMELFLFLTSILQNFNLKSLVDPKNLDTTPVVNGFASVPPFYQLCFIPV
Chain of Cytochrome P450 3A4 (Homo sapiens) (P08684 whole entry, looked up): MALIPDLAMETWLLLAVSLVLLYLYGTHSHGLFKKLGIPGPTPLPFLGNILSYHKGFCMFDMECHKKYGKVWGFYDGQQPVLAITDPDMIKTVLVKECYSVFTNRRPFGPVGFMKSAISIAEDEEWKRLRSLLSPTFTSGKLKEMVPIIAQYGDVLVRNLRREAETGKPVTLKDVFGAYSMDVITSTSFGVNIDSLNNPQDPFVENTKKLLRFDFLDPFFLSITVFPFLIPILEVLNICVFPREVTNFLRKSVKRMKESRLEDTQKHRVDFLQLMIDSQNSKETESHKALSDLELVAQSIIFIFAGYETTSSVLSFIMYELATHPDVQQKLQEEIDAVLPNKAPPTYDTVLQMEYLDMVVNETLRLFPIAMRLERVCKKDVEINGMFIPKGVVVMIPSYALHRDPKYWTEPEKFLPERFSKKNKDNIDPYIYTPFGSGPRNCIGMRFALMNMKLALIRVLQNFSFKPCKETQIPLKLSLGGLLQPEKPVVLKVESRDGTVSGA
Chain of human CYP2D6, CYP2D6 (gene 1565) (P10635 whole entry, looked up): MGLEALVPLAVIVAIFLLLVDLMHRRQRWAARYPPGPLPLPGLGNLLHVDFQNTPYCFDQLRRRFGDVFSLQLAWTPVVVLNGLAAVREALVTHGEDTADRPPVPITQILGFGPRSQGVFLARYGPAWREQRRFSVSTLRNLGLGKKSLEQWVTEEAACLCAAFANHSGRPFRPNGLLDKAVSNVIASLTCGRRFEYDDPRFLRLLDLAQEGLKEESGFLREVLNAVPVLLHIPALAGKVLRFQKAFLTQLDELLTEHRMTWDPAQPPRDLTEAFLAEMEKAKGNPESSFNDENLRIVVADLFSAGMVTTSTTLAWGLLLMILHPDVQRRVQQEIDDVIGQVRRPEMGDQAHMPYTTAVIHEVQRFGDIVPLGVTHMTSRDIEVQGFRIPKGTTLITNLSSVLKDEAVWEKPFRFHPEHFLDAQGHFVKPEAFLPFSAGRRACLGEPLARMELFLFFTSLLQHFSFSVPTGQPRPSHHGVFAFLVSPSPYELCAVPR
Chain of human CYP1A2, CYP1A2 (gene 1544) (P05177 whole entry, looked up): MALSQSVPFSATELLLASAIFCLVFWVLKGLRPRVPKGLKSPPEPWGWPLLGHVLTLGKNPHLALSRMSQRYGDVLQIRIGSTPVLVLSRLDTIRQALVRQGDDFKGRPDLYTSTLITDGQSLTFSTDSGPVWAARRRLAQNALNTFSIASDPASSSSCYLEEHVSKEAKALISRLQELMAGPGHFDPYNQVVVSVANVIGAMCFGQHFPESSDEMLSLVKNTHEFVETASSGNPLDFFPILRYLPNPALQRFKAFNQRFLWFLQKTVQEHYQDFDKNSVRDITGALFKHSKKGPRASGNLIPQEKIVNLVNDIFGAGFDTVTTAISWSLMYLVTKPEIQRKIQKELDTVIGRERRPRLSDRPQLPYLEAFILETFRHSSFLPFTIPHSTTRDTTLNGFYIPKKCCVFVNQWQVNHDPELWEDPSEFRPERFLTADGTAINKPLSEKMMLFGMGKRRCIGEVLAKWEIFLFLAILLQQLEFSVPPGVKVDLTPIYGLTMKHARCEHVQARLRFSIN
Chain of human CYP2B6, CYP2B6 (gene 1555) (P20813 whole entry, looked up): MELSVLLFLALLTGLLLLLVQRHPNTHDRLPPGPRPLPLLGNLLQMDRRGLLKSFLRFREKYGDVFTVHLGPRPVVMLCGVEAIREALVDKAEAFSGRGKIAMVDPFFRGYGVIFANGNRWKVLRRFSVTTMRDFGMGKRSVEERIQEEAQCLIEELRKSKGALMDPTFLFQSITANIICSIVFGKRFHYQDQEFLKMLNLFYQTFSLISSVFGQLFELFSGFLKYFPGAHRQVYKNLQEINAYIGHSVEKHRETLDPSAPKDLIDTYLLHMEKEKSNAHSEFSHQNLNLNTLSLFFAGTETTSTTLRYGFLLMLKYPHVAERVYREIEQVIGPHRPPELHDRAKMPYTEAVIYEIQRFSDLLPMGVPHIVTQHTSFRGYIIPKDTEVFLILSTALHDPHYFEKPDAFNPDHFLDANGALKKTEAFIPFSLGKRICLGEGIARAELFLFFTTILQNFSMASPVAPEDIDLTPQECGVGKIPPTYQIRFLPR
Chain of human CYP19A1, CYP19A1 (gene 1588) (P11511 whole entry, looked up): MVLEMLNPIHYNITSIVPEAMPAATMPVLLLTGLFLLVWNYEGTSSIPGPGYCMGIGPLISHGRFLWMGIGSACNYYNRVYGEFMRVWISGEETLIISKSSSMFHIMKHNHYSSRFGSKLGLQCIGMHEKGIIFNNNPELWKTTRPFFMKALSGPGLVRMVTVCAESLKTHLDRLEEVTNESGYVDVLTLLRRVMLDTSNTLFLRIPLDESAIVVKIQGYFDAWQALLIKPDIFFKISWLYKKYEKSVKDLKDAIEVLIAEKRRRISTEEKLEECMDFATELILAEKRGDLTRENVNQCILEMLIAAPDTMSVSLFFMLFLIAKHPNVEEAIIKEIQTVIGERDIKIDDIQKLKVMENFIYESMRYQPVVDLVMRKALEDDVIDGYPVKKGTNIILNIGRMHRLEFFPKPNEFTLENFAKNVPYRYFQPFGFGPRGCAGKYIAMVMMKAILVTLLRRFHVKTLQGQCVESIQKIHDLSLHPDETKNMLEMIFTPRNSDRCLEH

CCCCCCCCO
outcome [1]: inactive | outcome [2]: inactive | outcome [3]: inactive | outcome [4]: inactive | outcome [5]: inactive | outcome [6]: inactive | outcome [7]: inactive | outcome [8]: inactive | outcome [9]: inactive

O=C(O)c1cccc(N(Cc2cccnc2)c2ccc(OC(F)F)c(OC(F)F)c2)c1
AC50 [10]: 15.9 µM (active) | AC50 [1]: 3.61 µM (active) | AC50 [2]: 13.7 µM (active) | AC50 [3]: 4.01 µM (active) | AC50 [4]: 6.77 µM (active) | AC50 [5]: 1.81 µM (active) | outcome [6]: inactive | outcome [7]: inactive | AC50 [8]: 2.31 µM (active) | AC50 [9]: 7.83 µM (active) | outcome [11]: inactive | AC50 [12]: 6.14 µM (active) | AC50 [13]: 6.01 µM (active) | AC50 [14]: 4.98 µM (active)

Cn1c(=O)cc(Oc2ccc(F)cc2F)c2cnc(NCC(C)(C)O)nc21
outcome [10]: inactive | outcome [1]: inactive | outcome [2]: inactive | outcome [3]: inactive | outcome [4]: inactive | outcome [5]: inactive | outcome [6]: inactive | outcome [7]: inactive | AC50 [8]: 1.09 µM (active) | outcome [9]: inactive | outcome [11]: inactive | outcome [13]: inactive

O=C(OC[C@H]1O[C@@H](OC(=O)c2cc(O)c(O)c(OC(=O)c3cc(O)c(O)c(O)c3)c2)[C@H](OC(=O)c2cc(O)c(O)c(OC(=O)c3cc(O)c(O)c(O)c3)c2)[C@@H](OC(=O)c2cc(O)c(O)c(OC(=O)c3cc(O)c(O)c(O)c3)c2)[C@@H]1OC(=O)c1cc(O)c(O)c(OC(=O)c2cc(O)c(O)c(O)c2)c1)c1cc(O)c(O)c(OC(=O)c2cc(O)c(O)c(O)c2)c1
AC50 [10]: 6.1 µM (active) | AC50 [1]: 9.88 µM (active) | AC50 [2]: 8.21 µM (active) | AC50 [3]: 6.1 µM (active) | AC50 [4]: 6.1 µM (active) | AC50 [5]: 6.1 µM (active) | outcome [6]: inactive | outcome [7]: inactive | AC50 [8]: 10.2 µM (active) | AC50 [9]: 6.18 µM (active) | AC50 [15]: 2.01 µM (active) | AC50 [12]: 3.05 µM (active) | AC50 [14]: 2.34 µM (active)

CCOC(=O)c1ccc(C2CCC(NC[C@H](O)COc3ccc(O)c(NS(C)(=O)=O)c3)CC2)cc1 (some centres not stated)
AC50 [10]: 28.1 µM (active) | AC50 [1]: 32.4 µM (active) | outcome [2]: inactive | AC50 [3]: 29.8 µM (active) | AC50 [4]: 11.6 µM (active) | outcome [5]: inactive | outcome [6]: inactive | AC50 [7]: 20.6 µM (active) | AC50 [8]: 28.8 µM (active) | AC50 [9]: 14.4 µM (active) | AC50 [11]: 26.3 µM (active) | AC50 [16]: 0.513 µM (active) | outcome [17]: inactive | AC50 [12]: 2.14 µM (active) | outcome [13]: inactive | AC50 [14]: 1.74 µM (active)

O=C(NS(=O)(=O)/C=C/c1ccccc1)c1ccc(F)cc1Cl
outcome [1]: inactive | AC50 [2]: 9.37 µM (active) | outcome [3]: inactive | outcome [4]: inactive | outcome [5]: inactive | outcome [6]: inactive | outcome [7]: inactive | outcome [8]: inactive | AC50 [9]: 8.5 µM (active) | AC50 [12]: 6.85 µM (active)

Cc1[nH]cnc1C[C@H]1CCc2c(C)c3ccccc3n2C1=O
AC50 [1]: 31.2 µM (active) | AC50 [2]: 29.8 µM (active) | AC50 [3]: 27.4 µM (active) | AC50 [4]: 27.8 µM (active) | AC50 [5]: 30.8 µM (active) | AC50 [6]: 31.9 µM (active) | AC50 [7]: 30.7 µM (active) | AC50 [8]: 24.7 µM (active) | AC50 [9]: 31 µM (active) | AC50 [11]: 26.8 µM (active) | AC50 [17]: 4.01 µM (active) | AC50 [15]: 1.78 µM (active) | AC50 [18]: 3.98 µM (active) | AC50 [12]: 1.77 µM (active) | AC50 [14]: 0.636 µM (active)

CCOC(=O)COc1ccc2c(c1)CC(NCC(O)c1cccc(Cl)c1)CC2 (configuration not stated)
AC50 [1]: 29.2 µM (active) | AC50 [2]: 28.8 µM (active) | AC50 [3]: 18.3 µM (active) | AC50 [4]: 27.7 µM (active) | outcome [5]: inactive | outcome [6]: inactive | AC50 [7]: 27.2 µM (active) | AC50 [8]: 18.3 µM (active) | AC50 [9]: 31.7 µM (active) | AC50 [11]: 27.2 µM (active) | AC50 [18]: 2.51 µM (active) | outcome [13]: inactive | AC50 [14]: 5.22 µM (active)
